Assay [1] in a line: Quantitative highthroughput screen to assess conditional lethalithy of NOMO1 cells grown in RPMI1640 with untreated serum (RPMI+s) (AID 1963876). Further: nearly all actives have a fitted effect of over 35% in size. Further: potency means the concentration at half of the fitted maximal effect.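 On viability: 100% = DMSO wells and 0% = empty wells without cells.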 In a few lines: (§1)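 Each medium arm—HPLM with 10% dialyzed FBS, or RPMI1640 with 5 mM glucose and 10% untreated or dialyzed FBS—was screened against an 11-point, 3-fold compound titration for 48 h at 37 °C, with CellTiter-Glo luminescence as endpoint.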

Assay [2] can be described thus: Quantitative highthroughput screen to assess conditional lethalithy of NOMO1 cells grown in RPMI1640 with dialyzed fetal bovine serum (RPMI+ds) (AID 1963877). Further: nearly all actives have a fitted effect of over 30% in size. Further: potency means the concentration at half of the fitted maximal effect.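 On viability: series mostly up to about 46 µM; 100% = DMSO control wells and 0% = empty wells.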 In a few lines:
as §1

Assay [3] in a line: Quantitative highthroughput screen to assess conditional lethalithy of NOMO1 cells grown in Human Plasma-Like Medium with dialyzed fetal bovine serum (HPLM+ds) (AID 1963878). Further: nearly all actives have a fitted effect of over 35% in size. Further: potency means the concentration at half of the fitted maximal effect.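 On viability: 100% = DMSO wells and 0% = empty wells on each plate.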 In a few lines:
as §1

Assay [4] can be described thus: Quantitative highthroughput screen to assess conditional lethalithy of P12 Ichikawa cells grown in RPMI1640 with untreated serum (RPMI+s) (AID 1963881). Further: nearly all actives have a fitted effect of over 35% in size. Further: potency means the concentration at half of the fitted maximal effect.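 On viability: series mostly up to about 46 µM; 100% = DMSO wells and 0% = empty wells without cells.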 The conditions noted are these: Potency: viability. The essentials: as §1
Assay [5] in a line: Quantitative highthroughput screen to assess conditional lethalithy of SEM cells grown in Human Plasma-Like Medium with dialyzed fetal bovine serum (HPLM+ds) (AID 1963882). Further: nearly all actives have a fitted effect of over 35% in size. Further: potency means the concentration at half of the fitted maximal effect. On viability: series mostly up to about 46 µM. The essentials: as §1
Assay [6] is described as follows: Quantitative highthroughput screen to assess conditional lethalithy of SEM cells grown in RPMI1640 with dialyzed fetal bovine serum (RPMI+ds) (AID 1963884). Further: nearly all actives have a fitted effect of over 35% in size. Further: potency means the concentration at half of the fitted maximal effect.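 On viability: series mostly up to about 46 µM; 100% = DMSO control wells and 0% = empty wells without cells.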 In a few lines:
as §1

Assay [7] can be described thus: Quantitative highthroughput screen to assess conditional lethalithy of P12 Ichikawa cells grown in RPMI1640 with dialyzed fetal bovine serum (RPMI+ds) (AID 1963880). Further: nearly all actives have a fitted effect of over 35% in size. Further: potency means the concentration at half of the fitted maximal effect.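 On viability: 100% = DMSO wells and 0% = empty wells on each plate.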 The conditions noted are these: Potency: P12-Ichikawa viability. The essentials:
as §1

Assay [8] is described as follows: Cellular viability qHTS for adrenocortical cancer (ACC) cell line SW-13 (AID 1963989).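 Further: cells grown in serum-free medium with ITS supplement; on the % scale 0 is the no-effect control and ±100 the full control effect; nearly all actives have a fitted effect of over 65% in size.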 The conditions noted are these: SW-13 ACC cells viability, CellTiter-Glo, 48 h; activity (max response): stronger effect = lower value. In a few lines:
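Luminescent ATP read-out (CellTiter-Glo, 20 min at room temperature) measured metabolically competent SW-13 cells after 48 h compound treatment. Final concentrations spanned up to 46 uM; bortezomib served as positive control.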

Assay [9] is described as follows: Cellular viability qHTS for adrenocortical cancer (ACC) cell line NCI-H295R (AID 1963990). Further: nearly all actives have a fitted effect of over 60% in size. Further: potency means the concentration at half of the fitted maximal effect. In a few lines:
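IC50 and maximal efficacy derive from four-parameter logistic modelling of titration curves, with reads scaled between DMSO-only wells (0%) and doxorubicin hydrochloride (100% inhibition). Compounds spanned up to 46 uM over 48 h.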

Assay [10] in a line: Quantitative highthroughput screen to assess conditional lethalithy of SEM cells grown in RPMI1640 with unreated serum (RPMI+s) (AID 1963883). Further: nearly all actives have a fitted effect of over 35% in size. Further: potency means the concentration at half of the fitted maximal effect.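 On viability: 100% = DMSO wells and 0% = empty wells without cells.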 The essentials: as §1
Assay [11] can be described thus: Quantitative highthroughput screen to assess conditional lethalithy of P12 Ichikawa cells grown in Human Plasma-Like Medium with dialyzed fetal bovine serum (HPLM+ds) (AID 1963879). Further: nearly all actives have a fitted effect of over 35% in size. Further: potency means the concentration at half of the fitted maximal effect. On viability: series mostly up to about 46 µM. The conditions noted are these: Potency: viability. The essentials: as §1

Where “and” joins values, the source holds several entries; their conditions need not be identical. Equal values may be shown once. Results filed as inconclusive are left out. More than one record can exist for a structure, and the calls need not agree. Calls of active or inactive are those of the source. The call rests on the fitted dose curve; in most records, active means well fitted curve in the direction sought with a large enough effect; inconclusive means small, poorly fitted or top-dose-only effect, or another doubt; inactive means no such curve, though single readings can be large; an effect the other way counts as inactive or inconclusive.

`O=C1c2c(O)cc(O)cc2O[C@H](c2cc(O)c(O)c(O)c2)[C@H]1O`: the Potency result in assay [1], in assay [2], in [3] and in assay [4] was “inactive” in each case. In addition, the Potency in assay [5] was 3720 nM (active); in [6], 5260 nM (active).
For `C[C@]12CC[C@@H]3c4ccc(O)cc4CC[C@H]3[C@H]1[C@@H](O)[C@@H](O)[C@H]2O`, the Potency entry in assay [1], in assay [2], in assay [3], in [7], in assay [4] and in assay [9] was “inactive” each time. The activity (max response) in assay [8] was -1.98% (inactive).
Consider `CNC(=O)c1ccc(N2C(=S)N(c3ccc(C#N)c(C(F)(F)F)c3)C(=O)C2(C)C)cc1F`, for which the Potency result in [1], in assay [2], in [3], in [7], in [4] and in assay [5] was “inactive” throughout. The Potency entry in [10], in [6] and in assay [9] was “inactive” in each case.
Take `CC(C)CN(C[C@@H](O)[C@H](Cc1ccccc1)NC(=O)O[C@H]1CO[C@H]2OCC[C@H]21)S(=O)(=O)c1ccc(N)cc1`: the Potency result in assay [1], in [2] and in assay [3] was “inactive” in each case. Also, in assay [5], the Potency is 3720 nM (active).
With `CC(=O)OCC(=O)[C@@]12N=C(C)O[C@H]1C[C@H]1[C@@H]3CCC4=CC(=O)C=C[C@]4(C)[C@@H]3[C@@H](O)C[C@@]12C`, the Potency entry in [1], in assay [2] and in assay [3] was “inactive” in each case. For the same compound, the Potency in [11] is 4180 nM (active); in [10], 23500 nM (active); in assay [6], 20900 nM (active).
Consider `O=C1NC(=O)C(=Cc2ccc3c(c2)OC(F)(F)O3)S1`, for which the Potency entry in [1], in assay [2], in assay [3], in assay [4] and in [5] was “inactive” in each case.
Turning to `CCCCCCOC(=O)N=C(N)c1ccc(NCc2nc3cc(C(=O)N(CCC(=O)OCC)c4ccccn4)ccc3n2C)cc1`, the Potency was 26400 nM (active) in assay [1], 26400 nM (active) in [2] and 20900 nM (active) in [3]. Further, the Potency entry in [11], in [5], in assay [10] and in assay [6] was “inactive” throughout.
On to `CC[C@H]1CN2CCc3cc(OC)c(OC)cc3[C@H]2C[C@@H]1C[C@@H]1NCCc2cc(OC)c(OC)cc21`, for which the Potency in assay [1] was 469 nM (active); in [2], 469 nM (active); in assay [3], 526 nM (active); in assay [7], 418 nM (active); in [4], 235 nM (active); in assay [5] it was 166 nM (active). Further, the Potency in assay [10] is 235 nM (active).
On to `CCN(CC)CCOc1ccc(Cc2ccccc2)cc1`, for which the Potency in assay [1] is 10500 nM (active); in assay [3], 7430 nM (active); in assay [10], 4180 nM (active); in [6] it was 8330 nM (active); in [9], 18.4 µM (active) and inactive. Besides, the Potency result in assay [2] and in assay [4] was “inactive” in each case. Besides, in assay [8], the activity (max response) was -24% (inactive).
Take `CN[C@H](CC(C)C)C(=O)N[C@H]1C(=O)N[C@@H](CC(N)=O)C(=O)N[C@@H]2C(=O)N[C@H]3C(=O)N[C@H](C(=O)N[C@H](C(=O)O)c4cc(O)cc(O)c4-c4cc3ccc4O)[C@H](O)c3ccc(c(Cl)c3)Oc3cc2cc(c3O[C@@H]2O[C@H](CO)[C@@H](O)[C@H](O)[C@@H]2O[C@H]2C[C@](C)(N)[C@H](O)[C@H](C)O2)Oc2ccc(cc2Cl)[C@H]1O`: the Potency result in assay [1], in assay [2], in [3], in assay [11], in [5] and in assay [10] was “inactive” in each case. For the same compound, the Potency result in assay [6] was “inactive”.
On to `CC(C)c1nc(CN(C)C(=O)N[C@H](C(=O)N[C@@H](Cc2ccccc2)C[C@H](O)[C@H](Cc2ccccc2)NC(=O)OCc2cncs2)C(C)C)cs1`, for which the Potency result in assay [1], in [2], in assay [3], in assay [7], in assay [4] and in assay [5] was “inactive” throughout. Moreover, the Potency result in assay [10] and in assay [6] was “inactive” throughout.
Turning to `Clc1ccc(-c2nc3sccn3c2C=NOCc2ccc(Cl)c(Cl)c2)cc1`, the Potency entry in assay [1], in assay [2], in assay [3], in [7], in assay [4] and in [6] was “inactive” each time.
On to `O=[N+]([O-])c1cn2c(n1)OC[C@@H](OCc1ccc(OC(F)(F)F)cc1)C2`, for which the Potency entry in assay [1], in assay [2], in [3], in assay [7], in [4] and in assay [5] was “inactive” in each case. In addition, the Potency result in assay [10], in assay [6] and in assay [9] was “inactive” in each case.
Consider `O=c1c2ccccc2nc2n1CCc1c-2[nH]c2ccccc12`, for which the Potency result in assay [1], in assay [2] and in assay [3] was “inactive” throughout. For the same compound, the Potency in assay [4] is 13200 nM (active).
Take `CC(=O)N1CCN(c2ccc(OCc3nn(C)c(C)c3-c3cccc4c(CCCOc5cccc6ccccc56)c(C(=O)O)n(Cc5cccnc5)c34)cc2)CC1`: the Potency was 1660 nM (active) in assay [1], 2640 nM (active) in [2], 2350 nM (active) in assay [3] and 10500 nM (active) in assay [4]. In addition, the Potency entry in [5] and in assay [6] was “inactive” each time.
Consider `O=NN(CCCl)C(=O)NCCCl`, for which the Potency result in assay [1], in [2], in assay [3], in assay [7], in assay [4] and in assay [5] was “inactive” throughout. In addition, the Potency result in [6] and in assay [9] was “inactive” in each case. The activity (max response) in [8] was 15.2% (inactive).
For the compound `C[C@@H]1CC=CC=CC=CC=C[C@@H](O[C@@H]2O[C@H](C)[C@@H](O)[C@H](N)[C@H]2O)C[C@@H]2O[C@](O)(C[C@@H](O)C[C@@H]3O[C@@H]3C=CC(=O)O1)C[C@H](O)[C@@H]2C(=O)O`, the Potency entry in assay [1], in assay [2], in [11], in assay [7], in [4] and in [5] was “inactive” each time. Also, the Potency entry in [10] and in [6] was “inactive” each time.
Consider `CC(NCc1ccc2c(c1)nc(NC(=O)c1ccc(-c3cn[nH]c3)s1)n2CC(C)(C)O)C(C)(C)C` (configuration not stated), for which the Potency in assay [1] is 2640 nM (active); in assay [2], 2640 nM (active); in [11], 2350 nM (active); in assay [7] it was 2640 nM (active); in assay [4], 2640 nM (active); in assay [5], 26.4 nM (active). For the same compound, the figures for the Potency in assay [10] and in assay [6] were 41.8 nM (active) and 18.7 nM (active), respectively.
Take `O=S(=O)(NCCNCC=Cc1ccc(Br)cc1)c1cccc2cnccc12`: the Potency entry in assay [1], in assay [2] and in assay [11] was “inactive” each time.
As for `CCCCC(=O)O[C@]1(C(=O)CO)[C@@H](C)C[C@H]2[C@@H]3CCC4=CC(=O)C=C[C@]4(C)[C@@]3(F)[C@@H](O)C[C@@]21C`, the Potency entry in [1], in assay [2], in assay [3] and in assay [9] was “inactive” throughout. Also, the activity (max response) in assay [8] is -3.35% (inactive) and -9.39% (inactive).

The record behind these values is PubChem BioAssay (NCATS).
